INS-1E GSIS act: GLuc luminescence reporter in INS-1E cells, primary screen for activators of glucose-dependent secretion of insulin; INS-1E GLuc reporter insulin secretion, 2-3 h; activation, % at 16.6 µM; 370,000 compounds, 0.61% hits; AID 743287, 2014;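 active = lowest replicate activation of at least 40%, so every replicate reaches that level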;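 note: 0% = median of neutral control wells and 100% = median of IBMX positive control wells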
PGC1a acetyl inh: inhibitors of PGC1a acetylation signal, primary screen, cell-based, U2OS, AlphaScreen, inhibitor mode | AlphaScreen anti-acetyl-lysine; with virally co-expressed GCN5 acetyltransferase | inhibition, % at 15.6 µM | 350,000 compounds, 0.17% hits | AID 651687, 2012;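 active = every replicate shows inhibition of at least 40%; inconclusive = mean inhibition at least 40% but some replicate below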;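 note: 0% = neutral control wells and 100% = positive control wells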
MLL AF4-AF9 inh: inhibitors of AF4 peptide binding to AF9, primary screen, biochemical, AlphaScreen, biotin-AF4 peptide, FLAG-AF9, single point; Protein AF-9 (Homo sapiens), P42568; 350,000 compounds, 0.47% hits; inhibition, % at 10 µM;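 active = every replicate reaching a set inhibition limit, whatever the replicate mean, cut at about 25% in these data; inconclusive = mean inhibition reaches that limit but some replicates miss it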;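 note: 0% = plate neutral control median and 100% = total signal loss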
ERAP1 inh: human ERAP1 aminopeptidase inhibitors, primary screen, biochemical, single point, plate reader; recombinant ERAP1, Leu-AMC fluorescence, 60 min; Endoplasmic reticulum aminopeptidase 1 (Homo sapiens), Q9NZ08; inhibition, % at 10.7 µM; 340,000 compounds, 0.15% hits;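 active = mean replicate inhibition of at least 30%, or all replicates individually reaching that 30% level; inactive = mean below 30% and not every replicate reaching it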;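 note: 0% = neutral control wells and 100% = L-leucinethiol positive control wells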
RAD54 inh: inhibitors of human RAD54 branch migration, primary screen, biochemical, fluorescence, single point. RAD54 Holliday junction branch migration, FAM/BHQ fluorescence. inhibition, % at 10.4 µM. 360,000 compounds, 0.14% hits;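 active = mean normalized replicate activity at least 40 and at least half of replicates scoring 40 or more; inconclusive = only one of the two criteria met; inactive = mean below 40 and under half of replicates reaching 40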;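 note: 0% = median of neutral control wells and 100% = median of positive control wells; inhibitors cause a drop in the FAM fluorescence signal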
Target sequence (Q92698 whole entry, looked up): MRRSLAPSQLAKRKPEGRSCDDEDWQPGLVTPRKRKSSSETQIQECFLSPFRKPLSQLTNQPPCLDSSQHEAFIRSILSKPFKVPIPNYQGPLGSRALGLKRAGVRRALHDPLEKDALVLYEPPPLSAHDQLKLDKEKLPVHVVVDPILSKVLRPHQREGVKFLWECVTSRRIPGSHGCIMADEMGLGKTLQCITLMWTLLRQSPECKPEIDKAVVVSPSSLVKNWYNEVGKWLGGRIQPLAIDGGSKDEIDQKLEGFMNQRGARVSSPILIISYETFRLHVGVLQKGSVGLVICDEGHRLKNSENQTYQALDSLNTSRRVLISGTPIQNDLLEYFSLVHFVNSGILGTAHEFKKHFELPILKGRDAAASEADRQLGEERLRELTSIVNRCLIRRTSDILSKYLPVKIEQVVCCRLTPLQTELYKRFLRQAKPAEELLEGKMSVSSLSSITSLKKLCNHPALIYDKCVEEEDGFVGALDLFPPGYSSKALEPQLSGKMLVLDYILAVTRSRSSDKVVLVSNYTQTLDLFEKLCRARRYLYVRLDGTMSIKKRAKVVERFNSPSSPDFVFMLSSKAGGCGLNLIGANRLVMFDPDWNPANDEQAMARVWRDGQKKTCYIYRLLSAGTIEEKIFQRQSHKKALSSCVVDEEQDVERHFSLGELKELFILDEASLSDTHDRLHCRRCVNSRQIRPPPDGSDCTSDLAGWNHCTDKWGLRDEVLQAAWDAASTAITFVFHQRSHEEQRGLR
RAD52 anneal inh: RAD52 DNA annealing inhibitors, primary screen, biochemical, FRET, single point, set 2; recombinant RAD52 DNA annealing, FRET fluorescence; inhibition, % at 18.7 µM; DNA repair protein RAD52 homolog (Homo sapiens), P43351; AID 651710, 2012; 360,000 compounds, 0.46% hits;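 active = every replicate showing at least 50% inhibition; inconclusive = mean inhibition at least 50% but not in every replicate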
AlphaScreen intf: AlphaScreen signal interference counter-screen, dose response, artefact control, biochemical, cherry-picked samples, luminescence; shares compounds with MLL AF4-AF9 inh; AC50, µM (highest dose often 12 µM), inactives show at the highest dose activity change, negative = inhibition; 530 compounds, 45% hits; AID 720494, 2013; cut-off not given, nearly all actives have AC50 up to about 14 µM
An asterisk follows results filed as active; ? = inconclusive; · = no result given. Shown are actives, neighbours in structure and some others; about 1.4% of the full set was active somewhere.

SMILES | INS-1E GSIS act | PGC1a acetyl inh | MLL AF4-AF9 inh | ERAP1 inh | RAD54 inh | RAD52 anneal inh | AlphaScreen intf
CCN(CC)c1ccc(N=Cc2cc(Br)ccc2O)cc1 | -15 | · | 46* | -2 | · | 10 | -2%
CCCNC(=O)N1C[C@H]2[C@@H](c3ccccc31)[C@@H](CO)N2CC1CCCCC1 | 12 | -5 | · | · | 0 | · | ·
O=C(C[C@@H]1C=C[C@H](NC(=O)Nc2ccccc2F)[C@H](CO)O1)NCc1ccccc1 | 10 | 3 | -5 | -11 | · | 1 | ·
COc1nc(Nc2cccc(F)c2)nc(OC)n1 | · | -6 | -4 | 0 | 0 | -5 | ·
O=C(NC1CCCCCC1)C1CCC(=O)N(Cc2ccccc2F)C1 (stereo not drawn) | 4 | -6 | -1 | 3 | -2 | -17 | ·
Cc1ccc(S(=O)(=O)NC(=O)Nc2ccc(N(C)C)cc2)cc1 | 8 | · | 35* | 0 | 8 | 4 | -28%
O=C(NCCCN1CCCC1=O)C1CCN(S(=O)(=O)c2cccc(C(F)(F)F)c2)CC1 | 13 | · | 27* | -6 | -7 | 4 | -11%
CC(C)=CCc1cc(-c2oc3cc(O)cc(O)c3c(=O)c2O)ccc1O | -23 | -18 | 35* | -2 | 6 | -9 | -42%
Cc1ccc(C)c(S(=O)(=O)N2CCN(Cc3ccc(O)c4ncccc34)CC2)c1 | 0 | 38 | 82* | 0 | · | -13 | -31%
O=C(NC[C@@H]1CC[C@H]2[C@H](CN2S(=O)(=O)c2ccccc2)O1)NC1CCCCC1 | · | · | -2 | -1 | · | 5 | ·
CCn1c(C)c(C(C)=O)c(N2CCN(c3ccc(OC)cc3)CC2)nc1=S | -4 | · | 32* | -1 | · | 36 | -24%
O=C(C[C@H]1CC[C@H]2[C@@H](COC[C@@H](O)CN2S(=O)(=O)c2ccc(Oc3ccccc3)cc2)O1)NC1CCC1 | 2 | -8 | 4 | 2 | 9 | 8 | ·
CN(C)c1cc2c3ccccc3n(C)c2cc1N | · | · | 28* | 3 | 0 | 9 | -23%
COc1ccc(CNC(=O)N(C)C[C@H]2OCc3ccccc3-c3ccccc3C(=O)N([C@@H](C)CO)C[C@@H]2C)cc1 | 1 | · | · | · | · | · | ·
CCOC(=O)C1CCCN(C2=C(NS(=O)(=O)c3ccc(Br)cc3)C(=O)c3ccccc3C2=O)C1 (stereo not drawn) | 10 | · | 52* | 2 | 1 | 7 | -20%
Cc1ccc(S(=O)(=O)N(C)C[C@@H]2OCCCC[C@H](C)Oc3ccc(NS(=O)(=O)c4ccccc4)cc3C(=O)N([C@H](C)CO)C[C@H]2C)cc1 | -50 | -13 | 3 | 3 | 5 | 5 | ·
CCCN1C[C@H](C)[C@H](OC)CN(C)C(=O)c2ccc(NC(=O)c3cccc(F)c3)cc2OC[C@@H]1C | 1 | -2 | ? | 4 | 3 | -5 | ·
COc1ccc(N2CCC(CNC(=S)Nc3ccc(C)cc3C)C2)cc1 (stereo not drawn) | -21 | -18 | ? | 0 | · | -14 | -14%
CCOC(=O)c1ccc(S(=O)(=O)N2CCC(C(=O)OCC)CC2)cc1 | 1 | -9 | -5 | -11 | 2 | -5 | ·
CCN(CC)CCOc1ccc(Br)cc1 | 20 | -3 | · | · | -7 | · | ·
CC1NC(=O)NC1CCCCCC(=O)Nc1ccc(F)c(Cl)c1 (stereo not drawn) | -6 | · | 93* | -4 | · | -20 | 0.6µM*
CCc1cccc(NC(=O)CCCCCC2NC(=O)NC2C)c1 (stereo not drawn) | 4 | -1 | 95* | -3 | · | -9 | 0.29µM*
Cc1cc(C)c2sc(N(CCCN(C)C)C(=O)c3ccc(S(=O)(=O)N4CCCc5ccccc54)cc3)nc2c1 | -40 | -45 | 56* | 3 | 0 | 39 | -18%
COc1ccc(S(=O)(=O)/N=C2\C=C(Nc3ccc(O)cc3)C(=O)c3ccccc32)cc1 | -13 | · | 41* | -3 | 2 | 4 | 2.7µM*
C/C=C/c1ccc([C@H]2[C@@H](CNC(=O)c3ccncc3)N(C(C)=O)[C@H]2CO)cc1 | 6 | -3 | · | · | 5 | · | ·
SMILES | INS-1E GSIS act | PGC1a acetyl inh | MLL AF4-AF9 inh | ERAP1 inh | RAD54 inh | RAD52 anneal inh | AlphaScreen intf
CCOC(=O)C1CCN(C2=C(NS(=O)(=O)c3ccc(Cl)cc3)C(=O)c3ccccc3C2=O)CC1 | -11 | -3 | 30* | -2 | · | -18 | 1%
Cc1ccc(S(=O)(=O)N[C@H]2CC[C@@H](CC(=O)NC3CCCCC3)O[C@@H]2CO)cc1 | 6 | 0 | -2 | 1 | -2 | -4 | ·
CCNC(=O)[C@H]1[C@H](CO)[C@H]2Cn3c(ccc(/C=C/c4ccccc4)c3=O)[C@@H]1N2 | 26 | 3 | -3 | -312 | -10 | -10 | ·
CC(NC(=O)Cc1ccccc1)c1ccccc1 (stereo not drawn) | 11 | · | -4 | 1 | 6 | 3 | ·
CCN(CC)c1ccc(C(=C2C=CC(=[N+](CC)CC)C=C2)c2ccc(S(=O)(=O)O)cc2S(=O)(=O)[O-])cc1 | -6 | 19 | 60* | 3 | -15 | -22 | 7.9µM*
Cc1cc(/C=N/n2c(COc3ccccc3C)nc3ccccc3c2=O)c(O)c([N+](=O)[O-])c1 | 3 | · | 32* | 2 | · | -3 | 4%
CN1CCN(C(c2ccc(Br)cc2)c2cc(Cl)c3cccnc3c2O)CC1 (stereo not drawn) | -32 | 2 | 84* | 3 | 3 | 7 | 2.8µM*
CC1CCN(C2=C(NS(=O)(=O)c3ccc(Br)cc3)C(=O)c3ccccc3C2=O)CC1 | 11 | · | 50* | 0 | 7 | -2 | -36%
CCN(CC)c1ccc(C(=O)O)cc1 | -2 | · | -1 | -7 | · | -10 | ·
Cc1cccc(C)c1N=Nc1c(C)cc(O)cc1C | 571* | -6 | 35* | -5 | 4 | 1 | 10µM*
C[C@H](CO)N1C[C@H](C)[C@@H](CN(C)S(=O)(=O)c2ccccc2)Oc2ccc(NC(=O)Cc3cn(C)c4ccccc34)cc2C1=O | 0 | -4 | -1 | -1 | 0 | -34 | ·
Nc1[nH]n(-c2ccccc2)c(=O)c1N=Nc1ccc2c(c1)OCCO2 | 12 | · | 39* | 0 | 7 | -5 | -22%
CC(C)CC(=O)/C(=C/c1ccc(N(C)C)cc1)n1cncn1 | 0 | -1 | -19 | 10 | 2 | -18 | ·
Nc1ccc(O)c2c1C(=O)c1ccccc1C2=O | · | 7 | 38* | 3 | 12 | -16 | -31%
CCOC(=O)c1ccc(Nc2ncnc3c2cnn3C)cc1 | 4 | -10 | · | 1 | 5 | -4 | ·
